The record followed here is PubChem BioAssay.

The test system of assay [1] is Plasmodium falciparum Sir2 (PF13_0152, Sir2A). The experiment in a line: pfSir2 binders on small-molecule microarrays, primary screen, biochemical, small-molecule microarray, 635 nm fluorescence (AID 1098).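 Also: score merges spot fluorescence intensity with its signal-to-noise ratio.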 The conditions noted are these: small-molecule microarray binding, fluorescence 635 nm; higher = more signal.
The nature of assay [2]: small-molecule microarray binders of probe aDKK1, primary screen, biochemical, biotinylated probe, 635/667 nm fluorescence (AID 1099).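 Also: score merges 667nm spot fluorescence with signal to noise across triplicate slides; reference of the scale not given here.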 The conditions noted are these: higher = more signal.
Assay [3] is described as follows: small-molecule microarray binders of probe aCHRDL2, primary screen, biochemical, biotinylated probe, 635/667 nm fluorescence (AID 1100). Conditions: higher = more signal.
Assay [4] is described as follows: splicing luciferase reporter signal modulators, primary screen, spliceosome inhibition project, cell-based, HEK293, splice +/- reporter (AID 1101).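 Also: HEK293 cells carrying a splicing-competent luciferase reporter gene; test concentration not given here.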 Conditions: luminescence, 24 h, higher = more signal, called active from +8 up or from −8 down. For orientation: In a reporter assay the amount or activity of a reporter protein is the signal.
The target in assay [5] is Fibroblast growth factor 10 (Homo sapiens) (UniProt O15520). The assay can be described thus: FGF10 binders on small-molecule microarrays, primary screen, biochemical, small-molecule microarray, 635 nm fluorescence (AID 1102). Conditions: FGF10 binding, fluorescence 635 nm, higher = more signal.
Assay [6] concerns glycogen synthase kinase-3 (GSK3A per assay name; protocol says GSK3B). The experiment in a line: GSK3 binders on small-molecule microarrays, primary screen, biochemical, small-molecule microarray, 635 nm fluorescence, GSK3A (AID 1103). Also: the record names both GSK3A and GSK3B. The conditions noted are these: small-molecule microarray binding, fluorescence 635 nm; higher = more signal.
Assay [7] has as its target Epidermal growth factor receptor (Homo sapiens) (UniProt P00533). The assay can be described thus: EGFR binders on small-molecule microarrays, primary screen, biochemical, small-molecule microarray, 635 nm fluorescence (AID 1104).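 Also: score merges 667 nm emission intensity with spot signal to noise over triplicate slides.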 Conditions: EGFR binding, higher = more signal.
In assay [8] the target is Follistatin-related protein 3 (Homo sapiens) (UniProt O95633). The experiment in a line: FSTL3 binders on small-molecule microarrays, primary screen, biochemical, small-molecule microarray, 635 nm fluorescence (AID 1105).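 Also: score merges emission near 667 nm and signal to noise per printed spot across three slides.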 Conditions: FSTL3 binding, higher = more signal.
For assay [9], the target named is Dickkopf-related protein 1 (Homo sapiens) (UniProt O94907). The experiment in a line: DKK1 binders on small-molecule microarrays, primary screen, biochemical, small-molecule microarray, 635 nm fluorescence scan (AID 1106).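 Also: score merges emission near 667 nm with signal to noise over three replicate slides.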 Conditions: DKK1 binding, higher = more signal.
The test system of assay [10] is Inhibin beta A chain (activin A). The assay can be described thus: INHBA (activin A) binders on microarrays, primary screen, biochemical, small-molecule microarray, 635 nm fluorescence scan (AID 1107).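 Also: mouse activin A protein probed at 4.33 µg/mL on printed slides; score merges bound-protein fluorescence near 667 nm with spot signal-to-noise.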 Conditions: small-molecule microarray binding, higher = more signal.

Calls of active or inactive are those of the source.

Chain of Epidermal growth factor receptor (Homo sapiens) (P00533 whole entry, looked up): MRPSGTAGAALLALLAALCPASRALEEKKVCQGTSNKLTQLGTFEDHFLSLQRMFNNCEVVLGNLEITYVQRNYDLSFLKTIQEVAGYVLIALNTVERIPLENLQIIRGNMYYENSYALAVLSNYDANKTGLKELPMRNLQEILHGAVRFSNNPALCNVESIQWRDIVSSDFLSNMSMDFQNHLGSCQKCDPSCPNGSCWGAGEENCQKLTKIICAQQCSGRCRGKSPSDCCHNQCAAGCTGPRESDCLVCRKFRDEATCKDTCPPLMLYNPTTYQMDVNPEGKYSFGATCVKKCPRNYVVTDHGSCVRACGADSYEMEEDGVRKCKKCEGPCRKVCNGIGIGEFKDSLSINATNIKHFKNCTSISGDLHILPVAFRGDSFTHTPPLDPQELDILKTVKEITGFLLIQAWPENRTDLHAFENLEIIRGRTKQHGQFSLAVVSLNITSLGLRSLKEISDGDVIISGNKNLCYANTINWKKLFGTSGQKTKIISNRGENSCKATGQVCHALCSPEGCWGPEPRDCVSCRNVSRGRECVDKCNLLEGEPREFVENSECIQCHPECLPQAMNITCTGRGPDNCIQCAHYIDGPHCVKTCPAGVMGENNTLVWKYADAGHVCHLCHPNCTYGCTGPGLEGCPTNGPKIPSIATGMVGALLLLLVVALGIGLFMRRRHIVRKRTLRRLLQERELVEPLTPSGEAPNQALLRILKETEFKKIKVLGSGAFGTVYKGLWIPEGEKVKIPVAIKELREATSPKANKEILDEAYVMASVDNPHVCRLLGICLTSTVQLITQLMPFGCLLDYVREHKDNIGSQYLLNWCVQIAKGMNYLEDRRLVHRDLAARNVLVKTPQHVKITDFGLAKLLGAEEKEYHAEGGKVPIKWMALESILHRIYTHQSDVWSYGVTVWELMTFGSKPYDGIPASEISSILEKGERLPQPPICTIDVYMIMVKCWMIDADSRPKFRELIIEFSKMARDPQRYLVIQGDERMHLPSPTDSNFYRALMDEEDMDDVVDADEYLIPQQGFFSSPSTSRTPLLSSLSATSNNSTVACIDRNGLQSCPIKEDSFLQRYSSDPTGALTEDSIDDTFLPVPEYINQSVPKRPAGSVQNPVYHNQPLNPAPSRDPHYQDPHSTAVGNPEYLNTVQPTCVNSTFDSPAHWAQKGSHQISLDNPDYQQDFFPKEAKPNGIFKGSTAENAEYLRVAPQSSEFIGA
Chain of Fibroblast growth factor 10 (Homo sapiens) (O15520 whole entry, looked up): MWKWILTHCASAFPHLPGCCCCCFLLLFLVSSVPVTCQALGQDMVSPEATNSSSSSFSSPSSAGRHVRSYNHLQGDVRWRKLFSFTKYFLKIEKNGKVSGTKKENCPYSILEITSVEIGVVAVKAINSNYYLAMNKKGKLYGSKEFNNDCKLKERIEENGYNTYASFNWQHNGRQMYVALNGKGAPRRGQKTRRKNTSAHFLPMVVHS
Chain of Follistatin-related protein 3 (Homo sapiens) (O95633 whole entry, looked up): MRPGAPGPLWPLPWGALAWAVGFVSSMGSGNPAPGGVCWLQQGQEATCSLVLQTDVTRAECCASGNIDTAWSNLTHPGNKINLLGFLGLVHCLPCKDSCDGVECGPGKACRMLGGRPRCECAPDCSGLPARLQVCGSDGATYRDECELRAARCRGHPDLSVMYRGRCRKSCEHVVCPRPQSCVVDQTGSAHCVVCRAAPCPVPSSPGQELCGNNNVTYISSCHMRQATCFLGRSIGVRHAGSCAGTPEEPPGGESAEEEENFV
Chain of Dickkopf-related protein 1 (Homo sapiens) (O94907 whole entry, looked up): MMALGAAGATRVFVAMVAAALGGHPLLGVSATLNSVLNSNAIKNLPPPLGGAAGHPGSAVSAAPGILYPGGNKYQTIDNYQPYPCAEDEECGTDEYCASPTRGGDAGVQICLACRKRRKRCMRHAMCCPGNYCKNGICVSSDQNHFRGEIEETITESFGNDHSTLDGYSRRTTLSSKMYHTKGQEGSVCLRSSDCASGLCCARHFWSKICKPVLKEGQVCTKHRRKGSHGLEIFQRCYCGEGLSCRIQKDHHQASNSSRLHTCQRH

In the case of `CCCCCCc1nc(Cc2cc(OC)c(OC)c(OC)c2)cc2c1[Si](C(C)C)(C(C)C)O[C@H]2c1ccccc1`, the composite z-score is 0.268 in [1]; -0.333 in assay [2]; -0.511 in assay [3]; 0.351 in assay [5]; 0.124 in assay [6]; 0.569 in [7]. Further, the composite z-score is 0.594 in assay [8], 0.548 in assay [9] and 0.882 in assay [10]. Moreover, the z-score in assay [4] is -0.189 (inactive).
With `Cc1ccc(N2C(=O)c3ccccc3[C@](C)(C(=O)NCCCN(C)C)[C@@H]2c2ccc(CO)cc2)nc1`, the composite z-score in [1] was 0.485; in assay [2] it was -0.0971; in assay [3] it was 0.451; in [5] it was -0.47; in assay [6], -1.21; in [7], -1.1. Moreover, the composite z-score in [8] is -0.444; in assay [9] it was -0.599; in [10], 0.573. Also, the z-score in assay [4] was 0.055 (inactive).
For the molecule `CCOC(=O)C[C@H]1[C@H](OC(=O)c2ccccc2-c2ccccc2)[C@@H](NC(=O)C2CCCCC2)c2cc(OCCCO)ccc2N1C(=O)c1ccc2ccccc2n1`, the composite z-score was 0.486 in assay [1]; -0.0483 in assay [2]; -0.334 in [3]; 0.679 in assay [5]; 0.452 in assay [6]; 0.27 in assay [7]. Also, the composite z-score in assay [8] was 0.845; in assay [9], 0.483; in assay [10], -0.286. Besides, the z-score in [4] was 0.0681 (inactive).
For `C=CCOC(=O)[C@H]1[C@@H]2C(=O)O[C@@H](c3ccccc3)[C@@H](c3ccccc3)N2[C@@H](c2ccc(OCCOC(=O)[C@@H]3C[C@@H]4C(=O)N[C@@H](CCCCNC(C)=O)C(=O)N4[C@@H]3c3cccc(OCCO)c3)cc2)[C@]12C(=O)Nc1ccccc12`, the composite z-score in [1] was found to be 1.43; in assay [2], 0.171; in assay [3], 0.042; in assay [5], 0.794; in assay [6], 1.32; in [7], 0.793. The composite z-score in assay [8] turned out to be 0.726; in assay [9], 0.698; in assay [10], 0.239. For the same molecule, the z-score in [4] was 0.736 (inactive).
As to `CC(C)(C)OC(=O)CC[C@]1(C(=O)NCC(O)CO)N=C(c2ccc(OCCCO)cc2)O[C@H]1c1ccccc1N=[N+]=[N-]` (stereo not given in full), the composite z-score in assay [1] is 1.18; in [2] it was 1.24; in assay [3] it was 1.31; in assay [5], 1.4; in assay [6] it was -0.0629; in [7], -0.0913. In addition, the composite z-score in assay [8] was 0.352; in assay [9], 0.175; in assay [10] it was -0.0171. The z-score in [4] was -0.254 (inactive).
With `COC(=O)C(CC#Cc1ccc2c(c1)[C@]1(C(=O)N2)[C@H](C(=O)NC[C@H](O)c2ccccc2)[C@H]2C(=O)O[C@H](c3ccccc3)[C@H](c3ccccc3)N2[C@@H]1c1ccccc1OCCO)C(=O)OC`, the composite z-score in assay [1] came out at 1.19; in assay [2], 0.138; in assay [3] it was 0.141; in assay [5] it was 1.22; in assay [6], 1.19; in assay [7], 0.308. Also, the composite z-score in assay [8] worked out at 0.866; in assay [9], 0.502; in assay [10] it was 0.205. In addition, the z-score in assay [4] is 0.163 (inactive).
As to `CCC(CC)C(O)C1C=CC2C(=O)N(c3ccccc3)C(=O)C2N1Nc1ccccc1F` (stereo not given), the composite z-score in [1] is 1.17; in assay [2], 0.373; in assay [3] it was 0.481; in assay [5], 0.412; in assay [6], 0.554; in assay [7], 0.0005. Besides, the composite z-score was 0.226 in assay [8], -0.445 in [9] and 0.704 in assay [10]. Moreover, the z-score in [4] was -0.115 (inactive).
For the molecule `CCOC(=O)C1=C[C@@H](C(C)(C)C)N(S(=O)(=O)c2ccc(C)cc2)[C@H]1c1ccc(C#N)cc1`, the composite z-score in assay [1] is 0.895; in [2] it was 0.328; in assay [3], 0.113; in assay [5] it was 0.933; in [6], 1.11; in [7] it was 0.658. Also, the composite z-score in assay [8] came to 1.09; in assay [9] it was 0.512; in assay [10], 0.712. In [4], the z-score is -0.385 (inactive).
Consider `CN1C(=O)[C@@H]2[C@@H](CC(COc3ccccc3)=C3[C@@H](CCc4ccccc4)OB(O)C[C@@H]32)C1=O`, for which the composite z-score was 1.11 in [1]; -0.003 in assay [2]; 0.0414 in assay [3]; 0.311 in [5]; -0.557 in assay [6]; -0.133 in assay [7]. Moreover, the composite z-score was found to be 0.128 in assay [8], 0.109 in assay [9] and 0.515 in [10]. Also, the z-score in assay [4] is 0.341 (inactive).
For the molecule `Cc1ccc(S[C@]2(C(=O)NCC(F)(F)F)CC(=O)N(Cc3ccccc3C(F)(F)F)[C@@H]2c2ccc(CO)cc2)cc1`, the composite z-score in assay [1] is -0.57; in [2], 0.228; in [3], 0.942; in [5] it was -0.83; in assay [6], -1.23; in assay [7], -0.548. For the same molecule, the values for the composite z-score in assay [8], in assay [9] and in assay [10] were -1.51, -1.07 and 0.247, respectively. In addition, in assay [4], the z-score is 0.338 (inactive).
For the molecule `CC1CC/C=C\[C@H]2OC34C=CCN(c5ccc6ccccc6c5)C(=O)[C@H]3N(C(C)CO)C(=O)[C@@H]4C2C(=O)O1` (stereo not given in full), the composite z-score was 1.38 in assay [1]; -0.087 in assay [2]; 0.404 in assay [3]; -0.83 in assay [5]; -1.36 in [6]; -0.975 in assay [7]. The composite z-score is -1.04 in [8], -0.591 in assay [9] and 0.265 in assay [10]. Further, in assay [4], the z-score is 0.0493 (inactive).
Consider `CCOC(=O)C1=CC[C@@H](c2ccccc2)N(S(=O)(=O)c2ccc(C)cc2)[C@H]1c1ccccc1I`, for which the composite z-score in assay [1] came to 0.88; in assay [2], 0.655; in assay [3], 1.13; in assay [5], 0.619; in [6], 0.698; in assay [7], 0.467. Also, the composite z-score turned out to be 0.806 in assay [8], 0.254 in [9] and 0.471 in [10]. Besides, the z-score in [4] is -0.0553 (inactive).
Consider `O=C(NCCN1CCOCC1)[C@@H]1c2ccccc2C(=O)N(Cc2ccccc2C(F)(F)F)[C@H]1c1ccc(CO)cc1`, for which the composite z-score in [1] is 0.99; in assay [2], -0.745; in [3], -0.31; in [5] it was -0.393; in [6] it was 0.0726; in assay [7] it was -1.11. In addition, the composite z-score in assay [8] was -0.708; in [9], -1.28; in assay [10], -0.735. Also, the z-score in [4] was -0.422 (inactive).
As to `CCCCCCc1nc(-c2ccc(-c3ccc(Cl)c(Cl)c3)o2)cc2c1[Si](C(C)C)(C(C)C)OC2`, the composite z-score was -0.143 in assay [1]; -0.269 in assay [2]; 0.207 in [3]; -1.31 in [5]; -1.22 in assay [6]; -1.01 in assay [7]. The composite z-score in assay [8] is -0.816; in [9], -0.793; in assay [10], 0.522. Further, in [4], the z-score is -2.26 (inactive).
Take `NC(=O)N1C(=O)C2C(C1=O)C1C=C(CCCO)C2C(c2ccc(CN3CCCC3)cc2)N1Cc1sc2ccccc2c1Cl` (stereo not given): the composite z-score in assay [1] was 0.0883; in assay [2], -0.291; in [3] it was 0.233; in assay [5] it was 0.528; in assay [6], -0.42; in assay [7], -0.243. Further, the composite z-score in assay [8] was -0.744; in assay [9], -0.29; in assay [10], -0.0473. Moreover, in assay [4], the z-score is -0.497 (inactive).
